This excerpt belongs to a sample that is enriched for hits.
HT1080 IDH1KD tx: HT-1080 IDH1 knockdown cell toxicity (counter line); Potency, µM (series often up to 46.1 µM), for inactives: top-dose activity, negative = toxicity, actives largely listed as cytotoxic; actives 2% (n = 360,000); HT-1080 IDH1 knockdown viability, ATP luminescence, 48 h;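 also: potency is read from the fitted curve at half-maximal effect; 0% = DMSO wells and -100% = cell-free medium wells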
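% activity derives from luminescence (CellTiter-Glo), normalised to DMSO and no-cell wells. HT-1080-IDH1KD cells, 750/well, had 48 h compound exposure at 37 °C.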
IL-1B inflam inh: blocks inflammasome-driven IL-1 beta release; THP-1 LPS/ATP IL-1B secretion, AlphaLISA, 16 h; stronger effect = lower value; AID 743279; activity change, % at 57.5 µM; actives 4.7% (n = 360,000); in the data active = activity change below about -50%; inconclusive = mostly about -30% to -49%
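Secreted IL-1B measured by AlphaLISA bead assay after 16 h compound exposure of THP-1 cells; compounds (final up to 57.5 uM) added 1 h before LPS (250 ng/mL) and ATP (1.25 mM) stimulation; lower signal means less secretion.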
HT1080-NT tox: kills 2HG-producing HT-1080-NT fibrosarcoma cells; HT-1080-NT fibrosarcoma viability, CellTiter-Glo ATP luminescence, 48 h; Potency, µM (top dose mostly 46.1 µM), inactives show top-dose activity, negative = less viability, most hits filed as cytotoxic; actives 1.6% (n = 360,000);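 also: NT is the 2HG producing partner of a matched IDH1 knockdown line; potency is read from the fitted curve at half-maximal effect; 0% = DMSO-treated cells and -100% = media-only wells without cells; nearly all actives have a fitted effect of over 55% in size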
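Read-out is CellTiter-Glo luminescence after 10 minutes at room temperature, following 48 hours' compound treatment of HT-1080-NT cells (750 cells/well, RPMI, 5% FBS, 37 degrees C).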
TDP1 cell CPT: growth inhibition of DT40 Tdp1-/-;hTDP1 cells with camptothecin (screen for TDP1 inhibitors). AID 686979. actives 12% (n = 420,000). Potency, µM (doses to about 46.2 µM), without a hit: at the highest dose activity change, negative = growth inhibition, actives largely listed as inhibitors. chicken DT40 Tdp1-/-;hTDP1 cells + 20 nM CPT, ATP luminescence, 48 h; also: potency is read from the fitted curve at half-maximal effect; nearly all actives have a fitted effect of over 55% in size
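Chicken DT40 Tdp1-/- cells stably complemented with human TDP1 were seeded at 400 cells/well in medium containing 20 nM camptothecin, exposed to pin-transferred compounds, and grown at 37 °C for at least 48 hr. Viability was read as ATP luminescence.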
TDP1 cell noCPT: qHTS for Inhibitors of human tyrosyl-DNA phosphodiesterase 1 (TDP1): qHTS in cells in absence of CPT | actives 15% (n = 420,000) | Potency, µM (highest dose often 46.2 µM), without a hit: at the top dose activity change, negative = growth inhibition, most hits filed as inhibitors | DT40 Tdp1-/- hTDP1 cells, no CPT, ATP luminescence, 48 h; also: potency is read from the fitted curve at half-maximal effect; nearly all actives have a fitted effect of over 55% in size
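Growth kinetics read by CellTiter-Glo luminescence after ≥48 hr at 37 °C. Cells: DT40 Tdp1-/- stably carrying human TDP1, 400 per well, compound exposure in the absence of CPT (DMSO vehicle).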
ALOX12 inh: blocks human arachidonate 12S-lipoxygenase; P18054; purified 12hLO, xylenol orange hydroperoxide absorbance; Potency, µM (doses to about 108 µM), without a hit: at the highest dose activity change, negative = inhibition, usual class: inhibitors; actives 1.1% (n = 580,000); AID 1671190; also: potency is read from the fitted curve at half-maximal effect
Target sequence (P18054 whole entry, looked up): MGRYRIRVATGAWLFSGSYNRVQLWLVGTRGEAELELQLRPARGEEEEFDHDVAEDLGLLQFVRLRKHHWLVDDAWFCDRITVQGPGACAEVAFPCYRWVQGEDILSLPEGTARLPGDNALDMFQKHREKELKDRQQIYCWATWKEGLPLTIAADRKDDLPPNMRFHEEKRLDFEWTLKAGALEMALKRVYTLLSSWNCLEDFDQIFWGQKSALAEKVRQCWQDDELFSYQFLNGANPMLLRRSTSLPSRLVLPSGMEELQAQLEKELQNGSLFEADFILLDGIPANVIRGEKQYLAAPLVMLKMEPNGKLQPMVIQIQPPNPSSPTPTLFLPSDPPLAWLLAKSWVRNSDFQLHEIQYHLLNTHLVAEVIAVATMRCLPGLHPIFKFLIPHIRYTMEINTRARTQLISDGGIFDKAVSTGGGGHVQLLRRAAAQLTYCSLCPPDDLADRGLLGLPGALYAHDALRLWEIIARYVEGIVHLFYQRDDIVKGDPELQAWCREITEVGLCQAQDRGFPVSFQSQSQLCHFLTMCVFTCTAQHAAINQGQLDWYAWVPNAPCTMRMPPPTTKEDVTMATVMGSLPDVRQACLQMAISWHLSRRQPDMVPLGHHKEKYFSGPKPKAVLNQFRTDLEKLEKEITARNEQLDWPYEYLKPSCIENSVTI
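Hydroperoxide product was detected by ferrous iron/xylenol orange as the 573 to 405 nm absorbance ratio. Arachidonic acid at 40 uM (final) was turned over for 30 min at room temperature by 150 nM human 12hLO, pH 7.0 Hepes buffer, after 15 min compound preincubation.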
Active calls of the source: *; [ ] = remark or other dose. Unless noted, calls follow the shape of the dose curve; as a rule, active = well fitted curve in the direction sought with a large enough effect; inconclusive = small, poorly fitted or top-dose-only effect, or another doubt; inactive = no such curve, though single readings can be large; an effect the other way counts as inactive or inconclusive. Unless noted, % is scaled to controls: 0 for no effect and ±100 for the full control effect.

How did COc1cc(C(=O)O/N=C2/C=C(C)C(=O)C=C2C)cc(OC)c1OC do in these assays?
HT1080 IDH1KD tx: 21%; IL-1B inflam inh: 18; HT1080-NT tox: 6%; TDP1 cell CPT: 8.2µM*; TDP1 cell noCPT: 2.1µM*; ALOX12 inh: -5%

Results for COc1ccc(-c2noc([C@@H]3C[C@@H](O)CN3Cc3ncc[nH]3)n2)cc1 ?
ALOX12 inh: 48%[176 µM]

Results for Cc1ccc2[nH]c3c(NCc4ccccc4)ncnc3c2c1 ?
HT1080 IDH1KD tx: -23%; IL-1B inflam inh: -2; HT1080-NT tox: -16%; TDP1 cell CPT: 21µM*; TDP1 cell noCPT: 16µM*; ALOX12 inh: -25%

How did Cc1nc([C@@H]2CN(Cc3ccc(C(F)(F)F)cc3)C[C@H]2C(N)=O)n[nH]1 do in these assays?
ALOX12 inh: 41%

Results for CCOc1ccccc1N(C(=O)c1snc(C(N)=O)c1N)C(C(=O)NCC1CCCO1)c1ccc2ncccc2c1 (stereo unspecified) ?
HT1080 IDH1KD tx: -1%; IL-1B inflam inh: -17; HT1080-NT tox: 0%; TDP1 cell CPT: -1%; TDP1 cell noCPT: -2%; ALOX12 inh: inconclusive

How did COc1cc(/C=C2/C(=N)N3C=CSC3=NC2=O)ccc1OCCCOc1c(C)cccc1C do in these assays?
HT1080 IDH1KD tx: -11%; IL-1B inflam inh: -6; HT1080-NT tox: -22%; TDP1 cell CPT: -27%; TDP1 cell noCPT: inconclusive; ALOX12 inh: 4%

How did Oc1ccc(/C=N/Nc2nc(-c3cccnc3)nc3ccccc23)c(O)c1 do in these assays?
HT1080 IDH1KD tx: inconclusive; IL-1B inflam inh: -13; HT1080-NT tox: inconclusive; TDP1 cell CPT: 23µM*; TDP1 cell noCPT: 4.1µM*; ALOX12 inh: 0%

Results for CCN(c1ccccc1)S(=O)(=O)c1ccc(C(=O)N2CCOCC2)cc1 ?
HT1080 IDH1KD tx: 8%; IL-1B inflam inh: 7; HT1080-NT tox: 11%; TDP1 cell CPT: -13%; TDP1 cell noCPT: -1%; ALOX12 inh: 6%

What do the screens show for `CCOc1ccc(-c2nc(C#N)c(N3CCN(Cc4ccccc4)CC3)o2)cc1`?
HT1080 IDH1KD tx: -6%; IL-1B inflam inh: -5; HT1080-NT tox: 1%; TDP1 cell CPT: inconclusive; TDP1 cell noCPT: 12µM*; ALOX12 inh: 6%

What do the screens show for `CCCNC(=O)C[C@@H]1CCN(C(=O)c2ccnc(Cl)c2)C[C@@H]1CC`?
ALOX12 inh: 7%[176 µM]

How did C/C(Cn1nnc([N+](=O)[O-])n1)=N\NC(=O)c1ccc(O)cc1O do in these assays?
HT1080 IDH1KD tx: 18µM*; IL-1B inflam inh: 4; HT1080-NT tox: 23µM*; TDP1 cell CPT: inconclusive; TDP1 cell noCPT: inconclusive; ALOX12 inh: 21%

Results for Cc1cc(CNC(=O)Cn2cc([N+](=O)[O-])cn2)c2ccccc2n1 ?
HT1080 IDH1KD tx: -18%; IL-1B inflam inh: 32; HT1080-NT tox: -27%; TDP1 cell CPT: inconclusive; TDP1 cell noCPT: inconclusive; ALOX12 inh: -8%

What do the screens show for `CC1CCCN(CCCNC(=O)CN2C(=O)CSc3ccc(S(=O)(=O)N4CCOCC4)cc32)C1` (stereo unspecified)?
HT1080 IDH1KD tx: 5%; IL-1B inflam inh: -9; HT1080-NT tox: 11%; TDP1 cell CPT: -12%; TDP1 cell noCPT: 8%; ALOX12 inh: 7%

What do the screens show for `CC1(C)CC(=O)C=C(C#CC2(O)CCCCC2)C1`?
HT1080 IDH1KD tx: 13µM*; IL-1B inflam inh: -108*; HT1080-NT tox: 5.2µM*; TDP1 cell CPT: 7.3µM*; TDP1 cell noCPT: 5.2µM*; ALOX12 inh: -10%

How did COc1ccccc1N1CCN(C2CCCCC2NS(=O)(=O)c2ccc(Cl)cc2)CC1 (stereo unspecified) do in these assays?
HT1080 IDH1KD tx: -26%; IL-1B inflam inh: -72*; HT1080-NT tox: -26%; TDP1 cell CPT: 23µM*; TDP1 cell noCPT: 23µM*

What do the screens show for `CCN(CC)S(=O)(=O)c1ccc(Cc2ncc(C(F)(F)F)cc2Cl)s1`?
HT1080 IDH1KD tx: -22%; IL-1B inflam inh: -58*; HT1080-NT tox: -15%; TDP1 cell CPT: inconclusive; TDP1 cell noCPT: 21µM*; ALOX12 inh: 0%
